What all share (experiment): DAPPL (digital affinity profiling via proximity ligation, sequencing); 10 mM Tris-HCl pH 7.5, 50 mM NaCl, 1 mM DTT, 4% glycerol, room temperature, 30 min; GST-TFs on glutathione beads, 16-mer random dsDNA library, 0.1% formaldehyde crosslink after washing; high values mean tight binding
Holding throughout (details): protein: recombinant; tags: N-terminal GST; dsDNA, one strand shown

For one assay, the target named is T1, ELK1 (Homo sapiens, UniProt P19419 1-428).
T1 sequence: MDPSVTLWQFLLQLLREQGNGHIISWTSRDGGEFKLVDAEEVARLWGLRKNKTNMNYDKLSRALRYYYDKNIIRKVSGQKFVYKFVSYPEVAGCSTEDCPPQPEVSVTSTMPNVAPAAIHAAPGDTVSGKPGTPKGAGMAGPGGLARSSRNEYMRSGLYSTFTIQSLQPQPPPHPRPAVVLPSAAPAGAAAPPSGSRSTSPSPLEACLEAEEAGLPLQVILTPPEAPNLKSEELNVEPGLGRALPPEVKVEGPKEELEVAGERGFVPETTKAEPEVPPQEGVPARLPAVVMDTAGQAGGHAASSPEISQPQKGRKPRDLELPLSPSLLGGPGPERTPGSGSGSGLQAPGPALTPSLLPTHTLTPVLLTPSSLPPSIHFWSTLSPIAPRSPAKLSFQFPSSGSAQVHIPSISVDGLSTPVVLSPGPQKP
In short, it runs like this: (§1)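 GST fusions of human transcription factors were expressed in yeast and captured with glutathione beads. Once given DNA barcodes and pooled alongside a tag-only sample, they were incubated for 30 min at room temperature with 200 nmole of a random double-stranded 16-mer DNA library in Tris/NaCl/DTT/glycerol buffer, then washed, crosslinked (0.1% formaldehyde), proximity-ligated, PCR-amplified and sequenced on an Illumina NextSeq500. The binding signal of each hexamer is its read frequency for a factor divided by its frequency for the tag-only sample.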

A further assay deals with T2, GABPA (Homo sapiens, UniProt Q06546 1-454).
T2 sequence: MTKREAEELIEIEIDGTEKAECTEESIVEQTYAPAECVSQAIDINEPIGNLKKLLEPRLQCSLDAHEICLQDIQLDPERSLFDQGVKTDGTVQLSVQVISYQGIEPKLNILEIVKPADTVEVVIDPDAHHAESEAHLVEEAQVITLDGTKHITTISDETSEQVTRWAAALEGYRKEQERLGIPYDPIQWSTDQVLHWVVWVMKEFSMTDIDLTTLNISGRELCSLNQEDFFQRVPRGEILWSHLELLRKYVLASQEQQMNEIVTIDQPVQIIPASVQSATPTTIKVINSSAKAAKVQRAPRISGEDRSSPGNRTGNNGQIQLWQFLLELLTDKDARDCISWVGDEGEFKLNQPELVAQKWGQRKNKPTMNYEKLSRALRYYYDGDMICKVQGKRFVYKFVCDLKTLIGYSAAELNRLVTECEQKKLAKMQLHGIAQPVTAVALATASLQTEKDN
The method in brief: as §1

Another assay concerns the target T3, ERG (Homo sapiens, UniProt P11308 1-479).
T3 sequence: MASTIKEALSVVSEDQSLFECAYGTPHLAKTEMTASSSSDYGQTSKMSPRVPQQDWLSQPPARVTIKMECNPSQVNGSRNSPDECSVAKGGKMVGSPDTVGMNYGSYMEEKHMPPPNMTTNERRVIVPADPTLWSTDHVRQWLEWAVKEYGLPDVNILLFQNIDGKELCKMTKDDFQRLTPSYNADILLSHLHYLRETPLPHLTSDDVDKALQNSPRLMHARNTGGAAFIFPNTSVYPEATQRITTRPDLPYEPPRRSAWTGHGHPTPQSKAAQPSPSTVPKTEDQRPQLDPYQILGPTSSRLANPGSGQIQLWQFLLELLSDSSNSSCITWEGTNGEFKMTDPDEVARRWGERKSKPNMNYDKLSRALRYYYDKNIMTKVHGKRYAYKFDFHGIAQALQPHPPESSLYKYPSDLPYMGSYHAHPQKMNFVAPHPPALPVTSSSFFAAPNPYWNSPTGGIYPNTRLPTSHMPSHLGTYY
In short, it runs like this: as §1

The next assay concerns the target ELF1 (Homo sapiens, UniProt P32519 1-619). The method in brief:
as §1

The target in the next assay is T4, EHF (Homo sapiens, UniProt Q9NZC4 1-300).
T4 sequence: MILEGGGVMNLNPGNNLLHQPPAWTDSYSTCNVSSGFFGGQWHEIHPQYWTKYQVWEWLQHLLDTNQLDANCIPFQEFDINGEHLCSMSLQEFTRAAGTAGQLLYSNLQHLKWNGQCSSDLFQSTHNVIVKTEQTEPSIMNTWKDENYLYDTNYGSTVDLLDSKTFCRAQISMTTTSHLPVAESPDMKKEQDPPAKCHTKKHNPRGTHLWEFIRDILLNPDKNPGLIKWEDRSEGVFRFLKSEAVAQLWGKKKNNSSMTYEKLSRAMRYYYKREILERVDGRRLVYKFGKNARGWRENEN
The method in brief: as §1

Another assay concerns the target SPIB (Homo sapiens, UniProt Q01892 1-262). The method in brief: as §1
The target in a further assay is T5, FEV (Homo sapiens, UniProt Q99581 1-238).
T5 sequence: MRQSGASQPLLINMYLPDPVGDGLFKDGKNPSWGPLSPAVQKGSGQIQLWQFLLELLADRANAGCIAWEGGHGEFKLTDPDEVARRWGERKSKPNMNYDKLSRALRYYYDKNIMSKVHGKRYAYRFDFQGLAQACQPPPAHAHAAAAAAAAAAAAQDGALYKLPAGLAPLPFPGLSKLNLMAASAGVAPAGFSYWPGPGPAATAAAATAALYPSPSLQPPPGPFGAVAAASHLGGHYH
In short, it runs like this:
as §1

The next assay has as its target ETV5 (Homo sapiens, UniProt P41161 1-510). The method in brief:
as §1

In the next assay the target is ELF4 (Homo sapiens, UniProt Q99607 1-663). The method in brief:
as §1

In a further assay the target is T6, ELK4 (Homo sapiens, UniProt P28324-2 1-405).
T6 sequence: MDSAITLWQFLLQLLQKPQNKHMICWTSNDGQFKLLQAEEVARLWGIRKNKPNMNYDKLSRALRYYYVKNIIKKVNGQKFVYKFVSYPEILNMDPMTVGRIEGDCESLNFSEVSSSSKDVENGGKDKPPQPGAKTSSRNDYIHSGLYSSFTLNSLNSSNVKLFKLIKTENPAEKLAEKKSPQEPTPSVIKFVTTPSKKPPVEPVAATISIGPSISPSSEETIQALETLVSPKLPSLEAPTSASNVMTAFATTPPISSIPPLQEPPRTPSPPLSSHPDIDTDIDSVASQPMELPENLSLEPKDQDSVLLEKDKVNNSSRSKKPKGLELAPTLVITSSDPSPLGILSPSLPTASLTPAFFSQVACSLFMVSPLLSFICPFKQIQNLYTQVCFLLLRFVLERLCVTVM
In short, it runs like this: as §1

Chain of ELF1 (P32519 whole entry): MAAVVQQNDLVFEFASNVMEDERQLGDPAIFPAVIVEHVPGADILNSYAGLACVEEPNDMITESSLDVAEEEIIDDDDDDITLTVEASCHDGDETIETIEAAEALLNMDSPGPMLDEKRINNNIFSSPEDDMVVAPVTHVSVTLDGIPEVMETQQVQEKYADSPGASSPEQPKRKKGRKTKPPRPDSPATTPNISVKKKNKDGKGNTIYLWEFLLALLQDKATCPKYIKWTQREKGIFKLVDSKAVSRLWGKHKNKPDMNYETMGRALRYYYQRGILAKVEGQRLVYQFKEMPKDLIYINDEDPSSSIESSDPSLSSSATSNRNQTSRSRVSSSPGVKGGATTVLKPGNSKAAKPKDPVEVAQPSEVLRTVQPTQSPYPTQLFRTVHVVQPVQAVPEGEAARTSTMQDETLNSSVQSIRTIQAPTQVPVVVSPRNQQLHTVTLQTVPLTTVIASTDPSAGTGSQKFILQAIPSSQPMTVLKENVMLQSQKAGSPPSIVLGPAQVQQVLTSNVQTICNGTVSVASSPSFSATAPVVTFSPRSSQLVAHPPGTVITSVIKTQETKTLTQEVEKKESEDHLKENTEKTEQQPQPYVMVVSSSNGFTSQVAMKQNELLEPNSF
Chain of SPIB (Q01892 whole entry): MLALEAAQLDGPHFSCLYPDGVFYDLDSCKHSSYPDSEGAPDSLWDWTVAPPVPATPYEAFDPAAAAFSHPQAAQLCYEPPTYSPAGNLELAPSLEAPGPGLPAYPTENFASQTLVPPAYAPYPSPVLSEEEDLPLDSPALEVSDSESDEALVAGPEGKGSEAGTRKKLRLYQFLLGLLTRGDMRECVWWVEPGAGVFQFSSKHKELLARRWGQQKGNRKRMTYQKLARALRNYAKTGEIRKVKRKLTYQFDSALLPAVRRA
Chain of ELF4 (Q99607 whole entry): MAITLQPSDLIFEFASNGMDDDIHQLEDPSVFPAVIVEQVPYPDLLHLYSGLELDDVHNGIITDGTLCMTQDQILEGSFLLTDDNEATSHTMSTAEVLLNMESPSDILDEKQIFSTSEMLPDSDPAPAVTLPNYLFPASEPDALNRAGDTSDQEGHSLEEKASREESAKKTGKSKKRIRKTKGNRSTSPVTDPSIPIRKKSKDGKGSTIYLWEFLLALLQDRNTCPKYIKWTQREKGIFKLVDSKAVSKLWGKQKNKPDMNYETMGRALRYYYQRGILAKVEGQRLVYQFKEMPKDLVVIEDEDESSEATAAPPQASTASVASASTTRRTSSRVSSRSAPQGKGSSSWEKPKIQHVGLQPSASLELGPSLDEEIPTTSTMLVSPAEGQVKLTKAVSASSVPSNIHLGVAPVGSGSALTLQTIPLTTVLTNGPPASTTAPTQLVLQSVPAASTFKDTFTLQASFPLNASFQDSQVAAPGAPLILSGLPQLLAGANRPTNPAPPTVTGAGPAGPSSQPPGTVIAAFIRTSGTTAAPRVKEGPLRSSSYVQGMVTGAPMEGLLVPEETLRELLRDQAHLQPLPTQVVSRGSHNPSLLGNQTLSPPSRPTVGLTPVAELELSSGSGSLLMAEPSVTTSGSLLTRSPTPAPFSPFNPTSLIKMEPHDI
Chain of ETV5 (P41161 whole entry): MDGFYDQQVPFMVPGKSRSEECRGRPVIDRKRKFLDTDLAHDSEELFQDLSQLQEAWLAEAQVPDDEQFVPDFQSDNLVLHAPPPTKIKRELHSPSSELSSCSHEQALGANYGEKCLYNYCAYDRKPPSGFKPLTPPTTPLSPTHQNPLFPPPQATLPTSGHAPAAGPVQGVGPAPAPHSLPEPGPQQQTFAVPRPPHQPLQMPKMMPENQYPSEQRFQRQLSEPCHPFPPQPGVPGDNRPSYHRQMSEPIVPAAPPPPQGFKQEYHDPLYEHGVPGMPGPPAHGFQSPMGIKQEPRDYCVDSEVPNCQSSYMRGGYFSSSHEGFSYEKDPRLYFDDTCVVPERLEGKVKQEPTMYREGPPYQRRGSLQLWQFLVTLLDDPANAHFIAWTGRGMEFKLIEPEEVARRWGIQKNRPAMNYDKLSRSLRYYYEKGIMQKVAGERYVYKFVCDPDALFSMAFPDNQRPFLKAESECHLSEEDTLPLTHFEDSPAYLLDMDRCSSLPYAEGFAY

For CCAACC, the binding signal in the assay with ELK1 was 1.1 fold enrichment (6-mer frequency, TF over GST control); with GABPA it was 1.01 fold enrichment (6-mer frequency, TF over GST control); with ERG it was 1.09 fold enrichment (6-mer frequency, TF over GST control); with ELF1 it was 1.16 fold enrichment (6-mer frequency, TF over GST control); in the assay with EHF, 1.04 fold enrichment (6-mer frequency, TF over GST control); with SPIB, 1.06 fold enrichment (6-mer frequency, TF over GST control). In addition, the binding signal in the assay with FEV was 1.1 fold enrichment (6-mer frequency, TF over GST control); in the assay with ETV5, 1.01 fold enrichment (6-mer frequency, TF over GST control); with ELF4, 1.15 fold enrichment (6-mer frequency, TF over GST control); with ELK4 it was 1.13 fold enrichment (6-mer frequency, TF over GST control).
